Test [1] is described as follows: qHTS of pediatric cancer cell lines to identify multiple opportunities for drug repurposing: Primary screen for TC32 cells (AID 1347089). Further: nearly all actives have a fitted effect of over 60% in size. Further: potency means the concentration at half of the fitted maximal effect. The procedure, abridged:
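TC32 cells, 500-1,000/well in growth medium, compound-treated 48 h at 37 °C; viability from CellTiter-Glo luminescence. Primary screen: MIPE 11-point (0.78 nM–46 µM final), NPC 8-point (0.59 nM–46 µM final); confirmatory at 11-point dilutions.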
(In general: In qHTS, concentration-response curves come from the screen itself.)

The nature of test [2]: qHTS of pediatric cancer cell lines to identify multiple opportunities for drug repurposing: Primary screen for DAOY cells (AID 1347090). Further: nearly all actives have a fitted effect of over 55% in size. Further: potency means the concentration at half of the fitted maximal effect. The procedure, abridged:
(§1)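 Eight- or eleven-point concentration series, 48 h treatment at 37 degrees C in growth media; readout CellTiter-Glo luminescence. Potency and efficacy were taken from the concentration-response curves.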

Test [3] in a line: qHTS of pediatric cancer cell lines to identify multiple opportunities for drug repurposing: Primary screen for SJ-GBM2 cells (AID 1347091). Further: potency means the concentration at half of the fitted maximal effect. The procedure, abridged: as §1
Test [4] is described as follows: qHTS of pediatric cancer cell lines to identify multiple opportunities for drug repurposing: Primary screen for A673 cells (AID 1347092). Further: nearly all actives have a fitted effect of over 45% in size. Further: potency means the concentration at half of the fitted maximal effect. The procedure, abridged: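 A673 cells (500-1,000 cells/well) were treated 48 hours at 37 degrees C with compounds at 11-point (0.78 nM to 46 µM) or 8-point (0.59 nM to 46 µM) dilutions. Viability read by CellTiter-Glo luminescence; concentration-response curves fitted.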

The nature of test [5]: qHTS of pediatric cancer cell lines to identify multiple opportunities for drug repurposing: Primary screen for SK-N-MC cells (AID 1347093). Further: potency means the concentration at half of the fitted maximal effect. The gist of the method: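 Metabolically active cells were quantified by ATP-dependent luminescence (CellTiter-Glo, 15 min at room temperature) following 48 h treatment. Cells had been plated at 500-1,000 per well and settled for 5 h beforehand.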

Test [6] is described as follows: qHTS of pediatric cancer cell lines to identify multiple opportunities for drug repurposing: Primary screen for BT-37 cells (AID 1347094). Further: potency means the concentration at half of the fitted maximal effect. The procedure, abridged: (§2)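 Quantitative HTS format: each compound titrated (MIPE 11 points from 0.78 nM, NPC 8 points from 0.59 nM) onto cells plated 5 hours earlier. After 48 h at 37 degrees C, CellTiter-Glo luminescence was recorded.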

A short description of test [7]: qHTS of pediatric cancer cell lines to identify multiple opportunities for drug repurposing: Primary screen for NB-EBc1 cells (AID 1347095). Further: potency means the concentration at half of the fitted maximal effect. The gist of the method: as §2
Test [8] in a line: qHTS of pediatric cancer cell lines to identify multiple opportunities for drug repurposing: Primary screen for U-2 OS cells (AID 1347096). Further: nearly all actives have a fitted effect of over 50% in size. Further: potency means the concentration at half of the fitted maximal effect. The gist of the method: (§3)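 Cells (500-1,000/well) in growth media were settled 5 h at 37 degrees C, then given compounds for 48 h. Viability was read as CellTiter-Glo luminescence. Primary runs used MIPE at 11 points (0.78 nM-46 µM) and NPC at 8 points (0.59 nM-46 µM); follow-ups used 11 points.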

Test [9] can be described thus: qHTS of pediatric cancer cell lines to identify multiple opportunities for drug repurposing: Primary screen for Saos-2 cells (AID 1347097). Further: nearly all actives have a fitted effect of over 40% in size. Further: potency means the concentration at half of the fitted maximal effect. The gist of the method: as §2
Test [10] in a line: qHTS of pediatric cancer cell lines to identify multiple opportunities for drug repurposing: Primary screen for LAN-5 cells (AID 1347100). Further: potency means the concentration at half of the fitted maximal effect. The procedure, abridged: as §3
A short description of test [11]: qHTS of pediatric cancer cell lines to identify multiple opportunities for drug repurposing: Primary screen for OHS-50 cells (AID 1347103). Further: nearly all actives have a fitted effect of over 40% in size. Further: potency means the concentration at half of the fitted maximal effect. The gist of the method:
(§4)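 Cells (500-1,000/well) rested 5 h, then received compounds for 48 h; metabolically active cells were measured by CellTiter-Glo luminescence. Final concentrations spanned up to 46 µM (MIPE, 11-point) or 0.59 nM-46 µM (NPC, 8-point) in primary screens, 11-point in follow-ups.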

Test [12] is described as follows: qHTS of pediatric cancer cell lines to identify multiple opportunities for drug repurposing: Primary screen for SK-N-SH cells (AID 1347098). Further: nearly all actives have a fitted effect of over 65% in size. Further: potency means the concentration at half of the fitted maximal effect. The gist of the method: as §4
Test [13] can be described thus: qHTS of pediatric cancer cell lines to identify multiple opportunities for drug repurposing: Primary screen for NB1643 cells (AID 1347099). Further: nearly all actives have a fitted effect of over 50% in size. Further: potency means the concentration at half of the fitted maximal effect. The procedure, abridged:
as §2

Test [14] is described as follows: qHTS of pediatric cancer cell lines to identify multiple opportunities for drug repurposing: Primary screen for BT-12 cells (AID 1347101). Further: nearly all actives have a fitted effect of over 25% in size. Further: potency means the concentration at half of the fitted maximal effect. The gist of the method: as §4
A short description of test [15]: qHTS of pediatric cancer cell lines to identify multiple opportunities for drug repurposing: Primary screen for Rh18 cells (AID 1347102). Further: nearly all actives have a fitted effect of over 65% in size. Further: potency means the concentration at half of the fitted maximal effect. The gist of the method:
as §3

A short description of test [16]: qHTS of pediatric cancer cell lines to identify multiple opportunities for drug repurposing: Primary screen for RD cells (AID 1347104). Further: nearly all actives have a fitted effect of over 55% in size. Further: potency means the concentration at half of the fitted maximal effect. The procedure, abridged: as §2
Test [17] has as its target T1, Tyrosine-protein phosphatase non-receptor type substrate 1 (Homo sapiens) + Leukocyte surface antigen CD47 (Homo sapiens) (UniProt P78324+Q08722). Nature of the test: CD47-SIRPalpha protein protein interaction - LANCE assay qHTS validation (AID 1347057; active means well fitted curve in the direction sought with a large enough effect in the signal ratio, with a control signal flat, not every such curve was filed as active; the % refers to the signal ratio; further: series mostly up to about 38 µM). The procedure, abridged: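 Inhibition of soluble CD47/SIRPalpha ectodomain association by titrated compounds, measured as 665/615 nm time-resolved FRET ratio after sequential 30 min room-temperature incubations.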
Background: TR-FRET usually uses a lanthanide donor and a delayed reading to cut background.

The target in test [18] is T1, Tyrosine-protein phosphatase non-receptor type substrate 1 (Homo sapiens) + Leukocyte surface antigen CD47 (Homo sapiens). Nature of the test: CD47-SIRPalpha protein protein interaction - HTRF assay qHTS validation (AID 1347058; active means well fitted curve in the direction sought with a large enough effect in the signal ratio, not every such curve was filed as active; the % refers to the signal ratio; further: series mostly up to about 38 µM). The gist of the method:
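Soluble extracellular domains (6His-CD47, Avi-tag-biotinylated SIRPalpha) in PBS pH 7.4 with 0.05% IGEPAL CA-630. Compounds were preincubated 30 min at RT with CD47 and anti-His-Eu, then SIRPalpha and SAV-XL665 were added. TR-FRET 665/615 ratio.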

The target is the same in test [19]. Nature of the test: CD47-SIRPalpha protein protein interaction - Alpha assay qHTS validation (AID 1347059).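 Further: bead proximity luminescence from CD47 binding SIRPalpha after compound preincubation with SIRPalpha.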 The gist of the method:
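In PBS (pH 7.4) with 0.05% IGEPAL CA-630, compound is preincubated with biotin-Avi-SIRPalpha ectodomain before His-CD47 ectodomain and affinity beads are added. Light-protected room-temperature incubations; AlphaScreen readout.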

Test [20] addresses Parathyroid hormone/parathyroid hormone-related peptide receptor (Homo sapiens) (UniProt Q03431). Put plainly: qHTS for PTHR1 Agonists: Optimization Screen against the NCGC LOPAC library (AID 1347079).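 Further: GloSensor cAMP luminescence in HEK-293 GP2 cells expressing human PTHR1 with IBMX.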 The gist of the method: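 Signal increase flags agonism. GP2 cells, derived from HEK-293, express human PTHR1 and a GloSensor cAMP construct.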

Inconclusive results are not listed. Calls of active or inactive are those of the source. Unless noted, the call rests on the fitted dose curve; in most records, active means well fitted curve in the direction sought with a large enough effect; inconclusive means small, poorly fitted or top-dose-only effect, or another doubt; inactive means no such curve, though single readings can be large; an effect the other way counts as inactive or inconclusive.

Data on eleven molecules can be found in PubChem BioAssay (NCATS).

T1 sequence (P78324 whole entry, looked up, the tested form may be a part): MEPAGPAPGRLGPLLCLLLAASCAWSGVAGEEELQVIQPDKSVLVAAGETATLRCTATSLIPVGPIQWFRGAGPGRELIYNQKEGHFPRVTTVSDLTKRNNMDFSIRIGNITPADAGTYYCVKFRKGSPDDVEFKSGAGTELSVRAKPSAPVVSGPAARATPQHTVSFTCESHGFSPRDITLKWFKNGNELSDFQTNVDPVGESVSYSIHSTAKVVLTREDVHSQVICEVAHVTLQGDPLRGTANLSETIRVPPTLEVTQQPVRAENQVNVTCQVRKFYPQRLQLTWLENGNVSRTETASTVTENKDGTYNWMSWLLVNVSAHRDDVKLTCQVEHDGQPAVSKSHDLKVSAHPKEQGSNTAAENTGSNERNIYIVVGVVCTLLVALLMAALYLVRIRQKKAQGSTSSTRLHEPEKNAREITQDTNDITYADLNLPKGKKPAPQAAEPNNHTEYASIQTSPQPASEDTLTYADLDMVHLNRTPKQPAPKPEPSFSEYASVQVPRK
T1 sequence (Q08722 whole entry, looked up, the tested form may be a part): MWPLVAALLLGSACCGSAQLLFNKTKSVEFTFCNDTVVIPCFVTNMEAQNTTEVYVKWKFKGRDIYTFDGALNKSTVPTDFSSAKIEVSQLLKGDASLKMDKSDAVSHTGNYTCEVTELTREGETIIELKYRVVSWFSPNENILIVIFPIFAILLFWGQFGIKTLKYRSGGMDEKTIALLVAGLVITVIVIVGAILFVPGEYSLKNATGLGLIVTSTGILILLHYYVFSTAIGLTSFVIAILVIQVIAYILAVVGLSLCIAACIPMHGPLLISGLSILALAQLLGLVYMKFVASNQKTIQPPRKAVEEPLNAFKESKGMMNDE
Chain of Parathyroid hormone/parathyroid hormone-related peptide receptor (Homo sapiens) (Q03431 whole entry, looked up): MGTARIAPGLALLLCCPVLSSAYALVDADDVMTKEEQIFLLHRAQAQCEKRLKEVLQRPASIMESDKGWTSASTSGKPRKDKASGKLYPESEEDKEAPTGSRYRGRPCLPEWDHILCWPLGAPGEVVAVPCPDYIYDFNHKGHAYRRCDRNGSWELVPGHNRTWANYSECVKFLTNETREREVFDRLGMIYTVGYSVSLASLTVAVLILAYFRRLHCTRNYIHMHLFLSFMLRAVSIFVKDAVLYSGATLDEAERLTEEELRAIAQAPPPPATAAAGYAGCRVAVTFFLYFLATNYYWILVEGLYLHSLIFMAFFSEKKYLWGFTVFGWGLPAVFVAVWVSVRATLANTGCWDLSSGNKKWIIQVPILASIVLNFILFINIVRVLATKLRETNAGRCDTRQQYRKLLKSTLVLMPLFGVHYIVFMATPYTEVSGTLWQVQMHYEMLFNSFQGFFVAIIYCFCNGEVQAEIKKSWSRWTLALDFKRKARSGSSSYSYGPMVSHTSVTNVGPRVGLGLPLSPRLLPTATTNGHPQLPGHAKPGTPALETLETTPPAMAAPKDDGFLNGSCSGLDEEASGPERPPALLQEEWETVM

Take `COc1ccc(C=Cc2cc(OC)c(OC)c(OC)c2)cc1O`: the Potency in test [1] is 0.0004 µM (active); in test [2] it was 0.001 µM (active); in test [3], 0.001 µM (active); in [4], 0.001 µM (active); in [5], 0.001 µM (active); in test [6], 0.0137 µM (active). In addition, the Potency is 0.001 µM (active) in test [7], 0.935 µM (active) in test [9], 0.001 µM (active) in test [10] and 0.001 µM (active) in [11]. In addition, the Potency result in test [8] is “inactive”.
In the case of `Cc1ccc(C(=O)Nc2cccc(C(F)(F)F)c2)cc1-c1ccc2nc(NCCN3CCOCC3)ncc2c1`, the Potency in test [1] is 18.6 µM (active); in [2] it was 14.8 µM (active); in test [3], 6.62 µM (active); in test [4] it was 4.69 µM (active); in test [5], 4.69 µM (active); in [6] it was 6.11 µM (active). In addition, the Potency in [7] was 3.72 µM (active); in [9] it was 5.9 µM (active); in test [12], 9.61 µM (active); in test [13] it was 5.26 µM (active); in [10], 14.8 µM (active); in [14], 7.69 µM (active). Moreover, the values for the Potency in test [15], in [11] and in test [16] were 7.43 µM (active), 3.85 µM (active) and 5.9 µM (active), respectively. In addition, in test [8], the Potency entry is “inactive”.
As for `C=CC(=O)Nc1cccc(Oc2nc(Nc3ccc(N4CCN(C)CC4)cc3)ncc2Cl)c1`, the Potency in [1] was 7.39 µM (active); in test [2], 0.935 µM (active); in [3], 1.87 µM (active); in test [4] it was 0.935 µM (active); in test [5] it was 0.469 µM (active); in test [6], 21.7 µM (active). For the same molecule, the Potency in test [7] was 2.35 µM (active); in test [8], 4.69 µM (active); in test [12], 3.83 µM (active); in test [10] it was 2.64 µM (active); in [14] it was 17.2 µM (active); in test [15], 3.72 µM (active). Further, the Potency in test [11] is 3.06 µM (active).
Consider `Nc1ccn([C@@H]2O[C@H](CO)[C@H](O)C2(F)F)c(=O)n1`, for which the Potency is 0.117 µM (active) in test [1]; 1.87 µM (active) in test [2]; 0.235 µM (active) in [3]; 0.0187 µM (active) in test [4]; 1.32 µM (active) in test [5]; 0.0306 µM (active) in test [6]. For the same molecule, the Potency in test [7] is 0.935 µM (active); in test [9], 3.72 µM (active); in test [13], 0.469 µM (active); in test [10] it was 0.0935 µM (active). Also, in test [8], the Potency entry was “inactive”.
Regarding `CC(O)C1C(=O)N2C(C(=O)O)=C(SC3CNC(C(=O)N(C)C)C3)C(C)C12` (stereo unspecified), the Potency entry in [1], in test [2], in [3], in [4], in [5] and in test [6] was “inactive” in each case. The Potency entry in [7], in test [8], in test [9], in test [12], in test [10] and in test [14] was “inactive” each time. Moreover, the Potency result in test [15], in test [11] and in [16] was “inactive” throughout.
`c1nc2nc(Nc3ccc(N4CCOCC4)cc3)nc(NC3CCCCC3)c2[nH]1`: the Potency is 4.66 µM (active) in test [1]; 18.7 µM (active) in test [2]; 1.48 µM (active) in test [3]; 4.69 µM (active) in [4]; 0.935 µM (active) in test [5]; 21.7 µM (active) in test [6]. Moreover, the Potency in test [7] was 3.72 µM (active); in [9], 4.69 µM (active); in test [12], 4.29 µM (active); in test [13] it was 1.66 µM (active); in test [10], 0.469 µM (active); in test [14], 21.7 µM (active). Moreover, in [11], the Potency was 2.17 µM (active). Besides, the Potency entry in [8] was “inactive”.
Take `CC[C@@]1(O)C(=O)OCc2c1cc1n(c2=O)Cc2cc3cc(O)ccc3nc2-1`: the Potency was 0.0415 µM (active) in test [1]; 0.118 µM (active) in [2]; 0.0235 µM (active) in test [3]; 0.0296 µM (active) in test [4]; 0.0132 µM (active) in test [5]; 0.0217 µM (active) in test [6]. Also, the Potency in test [7] was 0.0118 µM (active); in test [9], 0.0662 µM (active); in test [12], 0.429 µM (active); in test [13] it was 0.059 µM (active); in test [10], 0.0132 µM (active); in test [14], 0.385 µM (active). Besides, the Potency in test [15] was 0.418 µM (active); in test [11], 0.0343 µM (active); in [16], 1.32 µM (active). For the same molecule, the Potency entry in [8] is “inactive”.
Take `COc1c(N2C[C@@H]3CCCN[C@H]3C2)c(F)cc2c(=O)c(C(=O)O)cn(C3CC3)c12`: the Potency entry in test [1], in test [2], in [3], in test [4], in test [5] and in [6] was “inactive” throughout. The Potency entry in [7], in test [8], in test [9], in test [12], in test [13] and in test [14] was “inactive” in each case. The Potency result in test [15], in test [11] and in [16] was “inactive” in each case.
On to `CC1(C)OC2=C(C(=O)c3ccccc3C2=O)[C@H](NCc2ccccc2)[C@H]1O`, for which the Potency in [1] was 18.6 µM (active); in test [2], 5.9 µM (active); in test [3], 7.43 µM (active); in [4], 0.469 µM (active); in test [5], 1.48 µM (active); in test [6], 8.63 µM (active). In addition, the Potency in test [7] is 2.35 µM (active); in [8], 9.35 µM (active); in test [9] it was 5.9 µM (active); in test [12] it was 4.82 µM (active); in [13], 4.18 µM (active); in test [14] it was 13.7 µM (active). Besides, the Potency in test [11] is 4.32 µM (active); in test [16], 10.5 µM (active).
Turning to `O=c1c2ccccc2nc2n1CCc1c-2[nH]c2ccccc12`, the outcome in test [17], in test [18], in test [19] and in test [20] was inactive. The Potency result in [1], in test [2], in [3], in [4], in [5] and in test [7] was “inactive” in each case. Besides, the Potency entry in [8], in [9], in test [12], in [13], in [15] and in test [11] was “inactive” in each case. Further, the Potency result in test [16] is “inactive”.
With `Cc1cn2cc(C(=O)N(C)CCO)cc(N[C@@H]3CCOc4cccc(C)c43)c2n1`, the Potency result in test [1], in test [2], in test [3], in test [4], in test [5] and in test [6] was “inactive” throughout. The Potency result in test [7], in test [8], in test [9], in [13], in test [14] and in [15] was “inactive” throughout. Besides, the Potency result in test [11] and in test [16] was “inactive” throughout.
